Experimental data from the supplement of paper PMC3342239.
Structures can show the parent of a compound that is named as a salt.

tested on: Saccharomyces cerevisiae; experiment: fraction of cells in G1 phase (DNA content, flow cytometry); higher = more cells with unreplicated DNA (G1 delay); conditions: temperature: 30 C; YPD; BY4741 PDR5+ SNQ2+; drug added to: actively dividing cells; 4.33 h
Outline: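 For the G1 fraction, the Dean-Jett-Fox G1 peak area was divided by the sum of the G1 and G2/M areas. S. cerevisiae in YPD at 30°C received library drugs and was fixed 6–7 h later for sensitized JTY2953 (diluted 1∶200 from overnight, final 20 µg/ml), 6 h later for dividing JTY2953, or 4.33 h later for BY4741. Fixed cells were stained with SYTOX Green and 10,000 events recorded by flow cytometry.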

SMILES | fraction of cells in G1 phase
CC(CN1c2ccccc2Sc2ccccc21)N(C)C (configuration not stated) [Promethazine HCl] (70.317 µM) | 0.437
CO[C@@]12[C@H](COC(N)=O)C3=C(C(=O)C(C)=C(N)C3=O)N1C[C@@H]1N[C@@H]12 [Mitomycin c] (59.8203 µM) | 0.399
CN1CCN(C2=Nc3cc(Cl)ccc3Nc3ccccc32)CC1 [Clozapine] (61.1935 µM) | 0.437

same assay, conditions: temperature: 30 C; YPD; JTY2953 pdr5 snq2 (sensitized); drug added to: actively dividing cells; 6 h

SMILES | fraction of cells in G1 phase
COc1cccc2c1C(=O)c1c(O)c3c(c(O)c1C2=O)C[C@@](O)(C(=O)CO)C[C@@H]3O[C@H]1C[C@H](N)[C@H](O)[C@H](C)O1 [Doxorubicin HCl] (34.4828 µM) | 0.618
Clc1ccc(CO/N=C(\Cn2ccnc2)c2ccc(Cl)cc2Cl)c(Cl)c1 [Oxiconazole nitrate] (46.6053 µM) | 0.397
COc1ccc(-c2cc(=S)ss2)cc1 [Anethole-trithione (anetholtrithion)] (83.2062 µM) | 0.486
CC/C(=C(\c1ccccc1)c1ccc(OCCN(C)C)cc1)c1ccccc1 [Tamoxifen citrate] (53.8319 µM) | 0.385
CN1CCC[C@@H]1CCO[C@](C)(c1ccccc1)c1ccc(Cl)cc1 [Clemastine fumarate] (58.1564 µM) | 0.585
O=C1Nc2ccc(Cl)cc2[C@@](C#CC2CC2)(C(F)(F)F)O1 [Efavirenz] (63.355 µM) | 0.4
C#C[C@]1(O)CC[C@H]2[C@@H]3CCC4=Cc5oncc5C[C@]4(C)[C@H]3CC[C@@]21C [Danazol] (59.2652 µM) | 0.457
CN1CCN(CCCN2c3ccccc3Sc3ccc(C(F)(F)F)cc32)CC1 [Trifluoperazine 2HCl] (41.632 µM) | 0.295
CN(C)CCOc1ccc(/C(=C(/CCCl)c2ccccc2)c2ccccc2)cc1 [Toremifene] (49.2645 µM) | 0.524
Clc1ccc(C(Cn2ccnc2)OCc2ccsc2Cl)c(Cl)c1 (configuration not stated) [Tioconazole] (51.5839 µM) | 0.427
CCC(C)(C)C(=O)O[C@H]1C[C@@H](C)C=C2C=C[C@H](C)[C@H](CC[C@@H]3C[C@@H](O)CC(=O)O3)[C@H]21 [Simvastatin] (47.7808 µM) | 0.354
O=C1NCN(c2ccccc2)C12CCN(CCCC(c1ccc(F)cc1)c1ccc(F)cc1)CC2 [Fluspirilene] (42.0533 µM) | 0.338

same assay, conditions: temperature: 30 C; YPD; JTY2953 pdr5 snq2 (sensitized); drug added to: cultures diluted from stationary phase; 6-7 h

SMILES | fraction of cells in G1 phase
CC(CN1c2ccccc2Sc2ccccc21)N(C)C (configuration not stated) [Promethazine HCl] (70.317 µM) | 0.204
CC(C(=O)O)c1ccc2c(c1)Cc1cccnc1O2 (configuration not stated) [Pranoprofen] (78.3466 µM) | 0.479
COc1cccc2c1C(=O)c1c(O)c3c(c(O)c1C2=O)C[C@@](O)(C(=O)CO)C[C@@H]3O[C@H]1C[C@H](N)[C@H](O)[C@H](C)O1 [Doxorubicin HCl] (34.4828 µM) | 0.64
COc1ccc(CN(CCN(C)C)c2ccccn2)cc1 [Mepyramine maleate] (70.079 µM) | 0.495
COc1ncnc(NS(=O)(=O)c2ccc(N)cc2)c1OC [Sulfadoxine] (64.4467 µM) | 0.474
CC(=O)OCC(=O)[C@@]1(O)CC[C@H]2[C@@H]3CCC4=CC(=O)CC[C@]4(C)[C@H]3[C@@H](O)C[C@@]21C [Hydrocortisone 21-acetate] (49.4428 µM) | 0.494
CCOC(=O)[C@H](CCc1ccccc1)N[C@@H](C)C(=O)N1CCC[C@H]1C(=O)O [Enalapril] (53.127 µM) | 0.511
Clc1ccc(CO/N=C(\Cn2ccnc2)c2ccc(Cl)cc2Cl)c(Cl)c1 [Oxiconazole nitrate] (46.6053 µM) | 0.853
N/C(=N\C(=O)c1nc(Cl)c(N)nc1N)NCc1ccccc1 [Benzamil HCl] (56.1482 µM) | 0.493
O=C(O)C(=O)O.[NH-][C@@H]1CCCC[C@H]1[NH-].[Pt+2] [Oxaliplatin] (50.3396 µM) | 0.493
NC(=O)N1c2ccccc2CC(=O)c2ccccc21 [Oxcarbazepine] (79.2785 µM) | 0.503
COc1ccc(-c2cc(=S)ss2)cc1 [Anethole-trithione (anetholtrithion)] (83.2062 µM) | 0.735
CO[C@@]12[C@H](COC(N)=O)C3=C(C(=O)C(C)=C(N)C3=O)N1C[C@@H]1N[C@@H]12 [Mitomycin c] (59.8203 µM) | 0.273
COC(=O)CCc1ccc(OCC(O)CNC(C)C)cc1 (configuration not stated) [Esmolol] (67.7089 µM) | 0.459
CC/C(=C(\c1ccccc1)c1ccc(OCCN(C)C)cc1)c1ccccc1 [Tamoxifen citrate] (53.8319 µM) | 0.896
C/N=C(/NC#N)NCCSCc1csc(NC(=N)N)n1 [Tiotidine] (64.0163 µM) | 0.478
CN1CCN(C2=Nc3cc(Cl)ccc3Nc3ccccc32)CC1 [Clozapine] (61.1935 µM) | 0.319
O=C(NC(Cc1cc(=O)[nH]c2ccccc12)C(=O)O)c1ccc(Cl)cc1 (configuration not stated) [Rebamipide] (53.9381 µM) | 0.473
O=C(O)Cc1ccccc1Nc1c(Cl)cccc1Cl [Diclofenac, Na] (67.5321 µM) | 0.473

SMILES | fraction of cells in G1 phase
CC(C)CN(C[C@@H](O)[C@H](Cc1ccccc1)NC(=O)O[C@H]1CCOC1)S(=O)(=O)c1ccc(N)cc1 [Amprenavir] (39.554 µM) | 0.472
Cn1ccnc1S [Methimazole] (175.178 µM) | 0.473
C[C@]12CCC(=O)C=C1CC[C@@H]1[C@@H]2[C@@H](O)C[C@@]2(C)[C@H]1CC[C@]2(O)C(=O)CO [Hydrocortisone] (55.1769 µM) | 0.483
CN1CCC[C@@H]1CCO[C@](C)(c1ccccc1)c1ccc(Cl)cc1 [Clemastine fumarate] (58.1564 µM) | 0.66
O=C1Nc2ccc(Cl)cc2[C@@](C#CC2CC2)(C(F)(F)F)O1 [Efavirenz] (63.355 µM) | 0.879
CCCOc1ccccc1-c1nc2[nH]nnc2c(=O)[nH]1 [Zaprinast] (73.7243 µM) | 0.482
CC(C)OC(=O)CCC/C=C\C[C@@H]1[C@@H](CC[C@@H](O)CCc2ccccc2)[C@H](O)C[C@@H]1O [Latanoprost] (46.2315 µM) | 0.528
C#C[C@]1(O)CC[C@H]2[C@@H]3CCC4=Cc5oncc5C[C@]4(C)[C@H]3CC[C@@]21C [Danazol] (59.2652 µM) | 0.88
Cc1cc2c(s1)Nc1ccccc1N=C2N1CCN(C)CC1 [Olanzapine] (64.0123 µM) | 0.527
CCOC(=O)C1=C[C@]2(CC)CCCN3CCc4c(n1c1ccccc41)[C@@H]32 [Vinpocetine] (57.0671 µM) | 0.439
CN1C(C(=O)Nc2ccccn2)=C(O)c2sccc2S1(=O)=O [Tenoxicam] (59.2806 µM) | 0.469
CC(=O)O[C@]1(C(C)=O)CC[C@H]2[C@@H]3C=C(Cl)C4=CC(=O)CC[C@]4(C)[C@H]3CC[C@@]21C [Chlormadinone acetate] (44.5442 µM) | 0.577
CN1CCN(CCCN2c3ccccc3Sc3ccc(C(F)(F)F)cc32)CC1 [Trifluoperazine 2HCl] (41.632 µM) | 0.873
CN(C)CCOc1ccc(/C(=C(/CCCl)c2ccccc2)c2ccccc2)cc1 [Toremifene] (49.2645 µM) | 0.901
Clc1ccc(C(Cn2ccnc2)OCc2ccsc2Cl)c(Cl)c1 (configuration not stated) [Tioconazole] (51.5839 µM) | 0.863
CCC(C)(C)C(=O)O[C@H]1C[C@@H](C)C=C2C=C[C@H](C)[C@H](CC[C@@H]3C[C@@H](O)CC(=O)O3)[C@H]21 [Simvastatin] (47.7808 µM) | 0.879
O=C1NCN(c2ccccc2)C12CCN(CCCC(c1ccc(F)cc1)c1ccc(F)cc1)CC2 [Fluspirilene] (42.0533 µM) | 0.865
CC(N/C(=N\C#N)Nc1ccncc1)C(C)(C)C (configuration not stated) [Pinacidil] (81.5229 µM) | 0.51
